# Bioassay records deposited in PubChem BioAssay by Paczesny and Yang Labs, IUPUI and University of Michigan.
# ST2 inh – blocks human ST2 binding to IL-33 | AID 1259354 | AlphaLISA ST2-Fc/biotin-IL-33 interaction, 1 h | inhibition, % for hits at 17 µM | Q01638 | 78,000 compounds, 2.3% hits; in the data active means inhibition above about 30%
# Target sequence (Q01638 whole entry, looked up): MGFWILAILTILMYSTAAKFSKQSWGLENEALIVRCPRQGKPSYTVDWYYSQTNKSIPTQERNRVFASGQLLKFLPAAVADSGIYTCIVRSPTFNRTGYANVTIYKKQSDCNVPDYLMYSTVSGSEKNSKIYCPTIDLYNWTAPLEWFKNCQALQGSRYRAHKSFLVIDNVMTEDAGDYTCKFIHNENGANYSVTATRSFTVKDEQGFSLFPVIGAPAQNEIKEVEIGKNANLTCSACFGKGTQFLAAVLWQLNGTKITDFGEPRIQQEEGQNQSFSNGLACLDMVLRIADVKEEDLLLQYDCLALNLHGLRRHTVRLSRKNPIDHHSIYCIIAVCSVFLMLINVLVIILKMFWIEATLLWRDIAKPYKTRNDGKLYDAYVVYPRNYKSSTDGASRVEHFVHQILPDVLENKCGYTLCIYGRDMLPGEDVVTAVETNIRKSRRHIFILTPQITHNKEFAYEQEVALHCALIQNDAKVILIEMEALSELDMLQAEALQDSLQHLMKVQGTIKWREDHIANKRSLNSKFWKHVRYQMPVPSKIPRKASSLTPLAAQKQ
# Numbers without * were called inactive; i = inactive; ! = not confirmed by another sample. The entries come from a sample that favours hits as a whole.
SMILES,ST2 inh
COc1ccc(/C=C/C(=O)NCc2cccnc2)cc1S(=O)(=O)N1CCCCC1,i
CN1CCc2c1nc1ccccc1c2NC(=O)CNC1CC1,i
O=C(CSc1nc2ccccc2s1)c1ccccc1[N+](=O)[O-],33%*
CCOc1ccc2nc(N3CCCC(N4CCN(c5nonc5C)CC4)CC3)nc(C)c2c1 (configuration not stated),i
CCOc1ccc(C2C3=C(CCCC3=O)Nc3nc(SCc4ccccc4)[nH]c(=O)c32)cc1 (configuration not stated),i
O=C(CCC1CCCCC1)Nc1ccc([N+](=O)[O-])cc1,i
Cc1ccccc1OCCn1c(SCC(=O)O)nc2ccccc21,i
C#CCOc1c(Br)cc(C=O)cc1OCC,i
O=C(COc1ccc2c(c1)C(=O)CC1(CCCCC1)O2)NCc1cccs1,i
CCCCC1=NN(C(=O)COc2ccc(Cl)c(C)c2)C(O)(C(F)(F)F)C1 (configuration not stated),i
CC1CCCC(NC(=O)c2ccc(Cn3c(=O)[nH]c4ccsc4c3=O)cc2)C1C (configuration not stated),i
Cc1ccc(Cn2c(CCNC(=O)Nc3ccccc3)nc3cccnc32)cc1,i
COc1cc(CN2CCC(C)CC2)c([N+](=O)[O-])cc1OC,i
COc1ccc(C2SCCN2S(=O)(=O)c2ccc([N+](=O)[O-])cc2)cc1OC (configuration not stated),i
CC1CCN(Cc2cc([N+](=O)[O-])c(O)c3ncccc23)CC1,i
CC1=C(C(N)=O)C(c2cccnc2)n2nc(SCc3ccccc3Cl)nc2N1 (configuration not stated),i
CC1(c2ccccc2)CC(C)(C)N2C(=O)C(=O)c3cccc1c32 (configuration not stated),33%*
COc1ccc(NC(=O)c2ccccc2Sc2ccc([N+](=O)[O-])cc2)cc1,i
O=C1C=C(/C=C/c2ccccc2)C[C@H](c2ccccc2)[C@H]1n1nnc([N+](=O)[O-])n1,58%*
COc1ccc(-c2noc([C@@H]3C[C@H](NS(=O)(=O)c4ccc(C)cc4)CN3C)n2)cc1,i
COc1ccc(-c2ccc(C(C)=O)cc2)cc1,i
Cn1cnc2cc(NCc3ccc(Br)cc3)ccc21,i
O=[N+]([O-])c1ccccc1CN1CCN(c2ccccn2)CC1,i
O=[N+]([O-])c1cccc(C=Nc2ccccc2Cl)c1O,i
COc1cccc(-c2ccccc2NC(=O)C2CCN(Cc3ccc4nonc4c3)CC2)c1,i
SMILES,ST2 inh
COc1ccc(C(=O)c2ccccc2)c(OCC(=O)N(C)C)c1,i
COc1ccc(/C=C2\SC(c3ccc(C)cc3)=NC2=O)cc1OC,30%*
O=C(O)CN1C(=O)S/C(=C\c2ccco2)C1=O,74%*
O=[N+]([O-])c1ccc(Nc2nc(N3CCOCC3)nc(N3CCOCC3)n2)cc1,i
Cc1ccsc1[C@@H]1CCN(C(=O)c2cccc(-c3ncc[nH]3)c2)C[C@H]1O,i
COCCN1CCC(Cn2ccnc2-c2nccn2C)C1 (configuration not stated),i
CC1=C(C(=O)Nc2ccccn2)C(c2cccc([N+](=O)[O-])c2)C2=C(CCCC2=O)N1 (configuration not stated),i
CN(C)C(=O)c1ccccc1-c1cccc(Cl)c1,i
CCOC(=O)N1CCN(C(=O)CN(C)S(=O)(=O)c2ccc(Br)cc2)CC1,i
COc1ccc(CNC(=O)c2ccc3c(c2)ncn3C2CCCC2)c(OC)c1,i
Cc1cc(C)cc(CCC(=O)N2CCCC2c2cc(C)no2)c1 (configuration not stated),i
C[C@@H]1O[C@@H](Oc2ccc3ccc(=O)oc3c2-c2c(O)ccc3cc(Oc4ccc5ccc(=O)oc5c4)c(=O)oc23)[C@H](O)[C@H](O)[C@H]1O,i
Cc1nc(SCC(=O)c2ccc3c(c2)OCO3)c2c3c(sc2n1)CCCC3,i
COc1ccc2cc3cc(C(=O)NCCc4cccc(C)c4)oc3nc2c1,i
N#CC1(C#N)C2CCCCC23OC(=N)C1(C#N)C(c1cccs1)O3 (configuration not stated),i
O=C(O)c1cc2c3c(c1)C1C=CCC1C(c1ccccc1F)N3CC1CC=CC21 (configuration not stated),i
CS(=O)CCC(C(=O)O)N1C(=O)c2ccccc2C1=O (configuration not stated),38%*!
COc1ccc(-c2nc(NCc3ccc(F)cc3)c3ccccc3n2)cc1OC,i
CCOc1ccc(/C=c2\sc3n(c2=O)CN(c2ccc4c(c2)OCO4)CN=3)cc1,31%*
CC1=NN(c2ccccc2)C(=O)/C1=C/c1ccc(O)c(Br)c1,i
CC(C)C(C)N(Cc1ccco1)C(=O)CCn1cccc1 (configuration not stated),i
COc1ccc(S(=O)(=O)Nc2ccc(OC)cc2[N+](=O)[O-])cc1,i
Cc1ccc2nc(-c3cc(N=Cc4ccc([N+](=O)[O-])cc4)ccc3O)[nH]c2c1,38%*
Nc1ccc(-c2nc3ccccc3[nH]2)cc1,i
COc1cc(/C=C2\C(=O)N(c3ccccc3)N=C2C)ccc1OCc1ccc(F)cc1,i
SMILES,ST2 inh
O=C1OCCCN1CCn1ccnc1-c1nc2c(s1)CCCC2,i
COc1ccc(/C=c2\sc3n(c2=O)CN(c2ccc4c(c2)OCO4)CN=3)cc1,31%*
Brc1ccc(C2=CSC3=NCCN23)cc1,i
COc1cc(/C=C2/C(=O)N(c3ccc(Br)cc3)N=C2C)cc([N+](=O)[O-])c1O,i
O=C(CC[C@@H]1CNC(=O)[C@@H]2C[C@H](NC(=S)NCc3ccco3)CN12)NCc1ccccc1,i
CCCc1cc2c(=O)c(-c3ccc4c(c3)OCCCO4)coc2cc1OC(C)=O,i
O=C(NC1CCCCCCC1)C1c2ccccc2C(=O)N1CCCN1CCOCC1 (configuration not stated),i
Cc1ccc[n+](C2C(c3ccc([N+](=O)[O-])cc3)C(C#N)=C([S-])NC2(O)C2CC2)c1 (configuration not stated),50%*
COc1ccc(OC)c(Nc2nc(-c3sc(N)nc3C)cs2)c1,36%*
CC1(C)CC(=O)C2=C(C1)Nc1sc(C#N)c(N)c1C2c1ccccc1 (configuration not stated),33%*
COc1ccc(CN2CCN(c3ncccn3)CC2)cc1C,i
CCC1Oc2ccccc2N(CC(=O)NCCCN(CC)CC)C1=O (configuration not stated),i
CC(C)C1(O)C=C2C(=O)CC3C(C)(C(=O)O)CCCC3(C)C2CC1 (configuration not stated),30%*
C=CCN1C(=O)/C(=c2/sc3nc4ccccc4n3c2=O)c2ccccc21,31%*
CN(CC1COc2ccccc2O1)C(=O)c1ccc(NCc2ccncc2)nc1 (configuration not stated),i
CN(C(=O)c1cccs1)C(Cc1ccccc1)C1CCN(C(=O)C2=CCCC2)CC1 (configuration not stated),i
CSc1ccc(C2Nc3cccc4cccc(c34)N2)cc1,31%*
Cc1ccc(Cn2cc(CCC(=O)O)c3ccccc32)cc1,i
CC1=C(C(=O)OC2CCCCC2)C(c2ccncc2)n2ncnc2N1 (configuration not stated),i
COc1cc(Br)cc(/C=C2\Sc3ccccc3C2=O)c1O,60%*
COc1cc(OC)c(C(C)=O)c(OC)c1,i
O=C(Nc1ccc2c(c1)OCCO2)C(Cc1ccccc1)NS(=O)(=O)c1cccs1 (configuration not stated),i
O=C1C(Nc2ccccc2)=CC(c2ccc(O)cc2)N1c1ccccc1 (configuration not stated),i
O=C(NC1CC1)c1ccc2c(c1)N(Cc1cccc(Cl)c1)C(=O)CS2,i
CCC(=O)Nc1cccc(-c2nnc(SCC(=O)c3ccc(Cl)cc3)n2C)c1,i
O=C(Cc1c[nH]c2ccccc12)N(CCO)Cc1cccs1,i
